Experimental data taken from PubChem BioAssay AID1159577 (Broad Institute, 2015).
The whole screen tested about 1,300 compounds, of which about 240 (18%) were called active. Not shown: some 8% with an inconclusive outcome. The rule behind the calls is not given here. Not all results are given here. Results with a measured potency or affinity are listed apart.

Assay: toxicity to human hepatoma HepG2 cells – cell-based, cherry-picked samples, cytotoxicity control, dose response (AID 1159577);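 note: 0% = neutral control wells and -100% = positive control wells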
Conditions: HepG2 cytotoxicity counterscreen, plate reader; series mostly up to 19.5 µM; activity change, negative = cytotoxicity: at the top concentration

| Structure (SMILES) | activity change, negative = cytotoxicity |
| --- | --- |
| COc1cccc(NC(=O)N(C)C[C@H]2Oc3ncc(/C=C/c4ccccc4)cc3C(=O)N([C@@H](C)CO)C[C@@H]2C)c1 | 10.3% (inactive) |
| COc1cccc(S(=O)(=O)N2CCC3(CC2)CN[C@@H](CO)c2[nH]c4cc(OC)ccc4c23)c1 | -8.67% (inactive) |
| COc1ccc(CN2C[C@H](C)[C@H](OC)CN(C)C(=O)c3cc(NC(=O)c4nc5ccccc5s4)ccc3OC[C@@H]2C)cc1 | 0.748% (inactive) |
| C[C@@H]1CN([C@H](C)CO)C(=O)c2cccc(NC(=O)c3nc4ccccc4s3)c2O[C@H]1CN(C)C(=O)NC1CCCCC1 | -13.7% (inactive) |
| C[C@@H]1CN([C@H](C)CO)C(=O)c2c(c3ccccc3n2C)-c2ccccc2CO[C@H]1CN(C)S(=O)(=O)c1ccsc1 | 14.1% (inactive) |
| CCC(=O)N1CC2(CCN(Cc3ccc(Cl)cc3)CC2)c2c(n(C)c3cc(OC)ccc23)[C@@H]1CO | -3.49% (inactive) |
| CCCNC(=O)N1CC2(CCN(C(=O)CN(C)C)CC2)c2c(n(C)c3cc(OC)ccc23)[C@H]1CO | 39.7% (inactive) |
| CC(C)(C)S(=O)N1Cc2cc(C(=O)N[C@@H]3CCN(Cc4ccccc4)C3)nc(-c3cccc(C#CCC4CCCC4)c3)c2[C@H]1CCO (stereo not given in full) | 12.8% (inactive) |
| COc1ccc(C#Cc2ccc3c(c2)O[C@@H](CN(C)C(=O)Nc2cccc(OC)c2)[C@H](C)CN([C@@H](C)CO)S3(=O)=O)cc1 | -12.5% (inactive) |
| CO[C@@H]1CN(C)C(=O)c2cc(NC(=O)NC3CCCCC3)ccc2OC[C@@H](C)N(CCc2ccccc2)C[C@H]1C | -16.7% (inactive) |
| COc1ccc2c3c([nH]c2c1)[C@@H](CO)N(Cc1cccc(F)c1)CC31CCN(Cc2ccccn2)CC1 | -7.23% (inactive) |
| COc1ccc(C#Cc2ccc([C@@H]3[C@@H](CO)N4CCCCN(C(=O)Nc5ccccc5F)C[C@@H]34)cc2)cc1 | -18.9% (inactive) |
| COc1ccc(C#Cc2ccc([C@H]3[C@@H](CO)N4CCCCN(C(=O)Nc5ccccc5F)C[C@@H]34)cc2)cc1 | 5.75% (inactive) |
| N#C[C@@H]1[C@@H](c2ccccc2-c2ccccc2F)[C@H](CO)N1C(=O)C1CC1 | -3.25% (inactive) |
| COCc1cn([C@@H]2C[C@@H]3O[C@@H](CO)CC[C@@H]3O[C@@H]2CCc2ccc(-c3ccc(OC)cc3)cc2)nn1 | -6.04% (inactive) |
| O=C(Nc1cccc(F)c1)N[C@@H]1CC[C@@H](CCNS(=O)(=O)c2cccc(Cl)c2)O[C@@H]1CO | -6.73% (inactive) |
| COc1ccc(-c2ccccc2[C@H]2[C@@H](C#N)N(C(=O)NC(C)C)[C@H]2CO)cc1 | 12.7% (inactive) |
| CC(C)NC(=O)N1[C@H](C#N)[C@H](c2ccc(C#CC3CCCC3)cc2)[C@@H]1CO | 9.72% (inactive) |
| CC(C)NC(=O)N1[C@H](C#N)[C@H](c2ccc(-c3ccc(F)cc3)cc2)[C@@H]1CO | -12.8% (inactive) |
| COc1ccc(-c2ccc([C@H]3[C@H](C#N)N(C(=O)c4cccc(F)c4)[C@H]3CO)cc2)cc1 | -11.4% (inactive) |
| CCCNC(=O)N1[C@H](C#N)[C@H](c2ccc(-c3cccc(OC)c3)cc2)[C@@H]1CO | -27.5% [at 21 µM] (inactive) |
| CC(C)NC(=O)N1[C@H](C#N)[C@H](c2ccccc2-c2ccc(F)cc2)[C@@H]1CO | 2.4% [at 21 µM] (inactive) |
| C[C@H]1CN([C@@H](C)CO)C(=O)c2c(c3ccccc3n2C)-c2ccccc2CO[C@@H]1CN(C)S(=O)(=O)c1ccc(C(F)(F)F)cc1 | 0.653% [at 21 µM] (inactive) |
| C[C@H]1CN([C@@H](C)CO)C(=O)c2cc(NC(=O)Cc3cn(C)c4ccccc34)ccc2O[C@H]1CN(C)S(=O)(=O)c1ccccc1 | -22.9% [at 21 µM] (inactive) |

| Structure (SMILES) | activity change, negative = cytotoxicity |
| --- | --- |
| CO[C@H]1CN(C)C(=O)c2cc(NC(=O)c3ccc(F)cc3)ccc2OC[C@H](C)N(C(=O)c2ccc(F)cc2)C[C@H]1C | 17.4% (inactive) |
| O=C(c1ccccn1)N1CC(=O)N2[C@H](CO)[C@@H](c3ccc(C#CCc4ccccc4)cc3)[C@@H]2C1 | -2.05% (inactive) |
| CCCNC(=O)c1cc2c(c(-c3cccc(-c4cc5ccccc5o4)c3)n1)[C@@H](CCO)N(C(=O)NC(C)C)C2 | 34.4% (inactive) |
| C/C=C/c1ccc([C@H]2[C@H](CO)N(S(=O)(=O)Cc3ccccc3)C23CN(C(=O)C2CCCC2)C3)cc1 | 11.3% (inactive) |
| N#Cc1ccc(-c2ccc(C3[C@@H]4CN(C(=O)C5CCC5)C[C@H]3N4)cc2)cc1 (stereo not given in full) | 0.866% (inactive) |
| O=C(C1CCC1)N1C[C@@H]2N[C@H](C1)C2c1ccc(-c2ccccc2F)cc1 (stereo not given in full) | -3.39% [at 21 µM] (inactive) |
| CCCNC(=O)N1CCC2(CC1)CN(Cc1cccc(F)c1)[C@@H](CO)c1[nH]c3cc(OC)ccc3c12 | 11.2% (inactive) |
| C[C@@H]1CN([C@@H](C)CO)C(=O)c2cccc(NC(=O)C3CC3)c2O[C@H]1CN(C)Cc1ccc(-c2ccccc2)cc1 | 2.06% [at 21 µM] (inactive) |
| C[C@H](CO)N1C[C@H](C)[C@H](CN(C)S(=O)(=O)c2ccccc2)Oc2ccc(NC(=O)Cc3cn(C)c4ccccc34)cc2C1=O | -16.1% [at 21 µM] (inactive) |
| C[C@H]1CN([C@@H](C)CO)S(=O)(=O)c2ccc(C#Cc3ccccc3F)cc2O[C@@H]1CN(C)C(=O)c1ccc2c(c1)OCO2 | -20.7% (inactive) |
| CO[C@H]1CN(C)C(=O)c2cc(NC(C)=O)ccc2OC[C@H](C)N(Cc2ccncc2)C[C@H]1C | 6.95% (inactive) |
| C[C@@H]1CN([C@@H](C)CO)C(=O)Cc2cc(NC(=O)NC3CCCCC3)ccc2O[C@H]1CN(C)C(=O)Nc1cccc2ccccc12 | -11.8% (inactive) |
| COc1ccc(C#Cc2ccc3c(c2)[C@H]2[C@H](CCN2Cc2ccncc2)[C@H](CO)N3)cc1 | -7.45% (inactive) |
| CCCC#Cc1ccc2c(c1)[C@H]1[C@H](CCN1Cc1ccccc1F)[C@@H](CO)N2 | -3.79% (inactive) |
| COc1ccccc1-c1ccc2c(c1)[C@@H]1[C@@H](CCN1C(=O)C1CCCCC1)[C@@H](CO)N2 | -41.1% (inactive) |
| COc1ccccc1-c1ccc2c(c1)[C@H]1[C@H](CCN1C(=O)C1CCCC1)[C@@H](CO)N2 | -10.4% (inactive) |
| COc1ccc(C#Cc2ccc3c(c2)[C@H]2[C@H](CCN2Cc2nccs2)[C@H](CO)N3)cc1 | -15.7% (inactive) |
| COc1ccc(C#Cc2ccc3c(c2)[C@H]2[C@H](CCN2Cc2ccncc2)[C@@H](CO)N3)cc1 | -6.57% [at 21 µM] (inactive) |
| OC[C@H]1CC[C@@H]2O[C@H](CCc3ccc(C#CCc4ccccc4)cc3)[C@H](n3cc(-c4ccccc4)nn3)C[C@@H]2O1 | -6.78% (inactive) |
| O=C(Cc1cccnc1)N1CC[C@H]2[C@H](CO)Nc3ccc(C#Cc4cccc(F)c4)cc3[C@H]21 | 15.6% (inactive) |
| COCC(=O)N1[C@H](CO)[C@@H](c2ccccc2)C12CN(Cc1cc(F)ccc1F)C2 | -4.29% (inactive) |
| COc1ccccc1-c1ccccc1[C@@H]1[C@@H](C#N)N(C(=O)C2CC2)[C@@H]1CO | -16.3% (inactive) |
| COc1ccc2c3c(n(C)c2c1)[C@@H](CO)N(CC1CCCCC1)CC31CCN(C(=O)CN(C)C)CC1 | -15.1% (inactive) |
| COc1ccc(C#Cc2ccc3c(c2)[C@H]2[C@H](CCN2C(=O)C2CCCC2)[C@@H](CO)N3)cc1 | 21.2% (inactive) |

| Structure (SMILES) | activity change, negative = cytotoxicity |
| --- | --- |
| CCCNC(=O)N1[C@@H](C#N)[C@H](c2ccccc2-c2ccccc2F)[C@@H]1CO | -1.97% (inactive) |
| COc1ccc(NC(=O)N(C)C[C@@H]2Oc3cc(-c4ccc(C)cc4)ccc3S(=O)(=O)N([C@@H](C)CO)C[C@H]2C)cc1 | -3.09% (inactive) |
| COc1ccc2c3c(n(C)c2c1)[C@@H](CO)N(C(=O)Nc1ccc(F)cc1)CC31CN(C(=O)c2ccc3c(c2)OCO3)C1 | -22.8% (inactive) |
| COc1ccc2c3c([nH]c2c1)[C@@H](CO)N(Cc1cc(F)ccc1F)CC31CN(C(=O)CN(C)C)C1 | -4.77% (inactive) |
| CC(C)(C)[S@@](=O)N1Cc2cc(C(=O)NCCc3ccncc3)nc(-c3cccc(-c4ccccc4)c3)c2[C@H]1CCO | 12.2% (inactive) |
| COc1ccc2c3c(n(C)c2c1)[C@@H](CO)N(C(=O)C1CCCC1)CC31CN(C(=O)Nc2cccc(F)c2)C1 | 9.52% (inactive) |
| CCCC#Cc1ccc([C@H]2[C@@H](CO)N(C(=O)C3CCCCC3)[C@H]2C#N)cc1 | -23.3% (inactive) |
| N#C[C@H]1[C@@H](c2ccc(C#CC3CCCC3)cc2)[C@@H](CO)N1S(=O)(=O)Cc1ccccc1 | -18% (inactive) |
| N#C[C@H]1[C@H](c2ccc(C#CC3CCCCC3)cc2)[C@@H](CO)N1S(=O)(=O)c1ccccc1 | -13.8% [at 21 µM] (inactive) |
| CCS(=O)(=O)N1[C@H](CO)[C@H](c2ccc(C#Cc3ccccc3F)cc2)[C@@H]1C#N | -1.99% (inactive) |
| N#C[C@H]1[C@@H](c2ccc(C#CC3CC3)cc2)[C@H](CO)N1S(=O)(=O)c1ccccc1 | -16.2% (inactive) |
| COc1cccc(C#Cc2ccc([C@@H]3[C@@H](C#N)N(C(=O)c4ccccn4)[C@H]3CO)cc2)c1 | -15.3% (inactive) |
| COc1ccc(C#Cc2ccc3c(c2)[C@H]2[C@H](CCN2Cc2nccs2)[C@@H](CO)N3)cc1 | -4.98% [at 21 µM] (inactive) |
| CCCN1C[C@@H](C)[C@H](OC)CN(C)C(=O)c2ccc(NC(=O)c3ccc4c(c3)OCO4)cc2OC[C@H]1C | -8.36% [at 21 µM] (inactive) |
| CC(C)(O)C#Cc1cccc(-c2nc(C(=O)N[C@@H]3CCN(Cc4ccccc4)C3)cc3c2[C@H](CCO)N(S(=O)C(C)(C)C)C3)c1 (stereo not given in full) | -3.36% (inactive) |
| CCCC#Cc1cnc2c(c1)C(=O)N([C@@H](C)CO)C[C@H](C)[C@H](CN(C)C(=O)Nc1cccc(F)c1)O2 | 14.9% (inactive) |
| C[C@H](CO)N1C[C@H](C)[C@H](CN(C)S(=O)(=O)c2ccccc2)Oc2cc(C#Cc3ccncc3)ccc2S1(=O)=O | 5.44% (inactive) |
| C[C@@H]1CN([C@@H](C)CO)C(=O)c2cccc(NC(=O)c3cnccn3)c2O[C@@H]1CN(C)Cc1ccc(C(F)(F)F)cc1 | -10.4% (inactive) |
| CC(C)(C)S(=O)N1Cc2cc(C(=O)NCc3ccc4c(c3)OCO4)nc(-c3cccc(C#CCC4CCCC4)c3)c2[C@@H]1CCO (stereo not given in full) | 18.7% (inactive) |
| COc1ccc(-c2ccc([C@@H]3[C@@H](CO)N4C(=O)CN(C(=O)C5CCCC5)C[C@@H]34)cc2)cc1 | 16.6% [at 18 µM] (inactive) |
| C[C@@H]1CN([C@@H](C)CO)C(=O)c2cccc(NC(=O)Nc3ccc4c(c3)OCO4)c2O[C@@H]1CN(C)C(=O)Nc1ccc2c(c1)OCO2 | -6.12% (inactive) |
| O=C(c1cccnc1)N1CC2(C1)[C@@H](c1ccccc1)[C@@H](CO)N2C(=O)CC1CC1 | 17.3% [at 21 µM] (inactive) |
